These results are taken from PubChem BioAssay (NCI).

Holding throughout (experiment): NCI-60 one-dose screen, 48 h (100 = growth as untreated, 0 = no growth, -100 = all killed)
One test relates to HCT-15 colon. The conditions noted are these: 10 µM unless noted.
For another test, the system named is HT29 colon. The conditions noted are these: 10 µM unless noted.
For another test, the system named is SNB-75 CNS. The conditions noted are these: 10 µM unless noted.
The test system of another test is SNB-19 CNS. The settings on record: 10 µM unless noted.
The subject of another test is U251 CNS. The conditions noted are these: 10 µM unless noted.
Another test concerns PC-3 prostate. The conditions noted are these: 10 µM unless noted.
The test system of the next test is SK-MEL-5 melanoma. The conditions noted are these: 10 µM unless noted.
For the next test, the system named is UACC-62 melanoma. The settings on record: 10 µM unless noted.
A further test has as its system LOX IMVI melanoma. The conditions noted are these: 10 µM.
The subject of a further test is SK-MEL-28 melanoma. The settings on record: 10 µM unless noted.
Another test concerns SK-MEL-2 melanoma. The conditions noted are these: 10 µM unless noted.
A further test deals with EKVX NSCLC. The conditions noted are these: 10 µM unless noted.
Another test has as its system SN12C renal. The settings on record: 10 µM unless noted.
In another test the test system is UO-31 renal. The conditions noted are these: 10 µM unless noted.
For the next test, the system named is TK-10 renal. The settings on record: 10 µM unless noted.
Another test deals with ACHN renal. The conditions noted are these: 10 µM unless noted.
The test system of a further test is CAKI-1 renal. The settings on record: 10 µM unless noted.
Another test concerns A498 renal. The conditions noted are these: 10 µM unless noted.
Another test deals with CCRF-CEM leukemia. The settings on record: 10 µM unless noted.
The test system of another test is MOLT-4 leukemia. The conditions noted are these: 10 µM unless noted.

The structures appear in SMILES notation. The panel holds about 83,000 compounds, 20% with a hit somewhere; the sample as a whole holds those more often.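 96-well plates, one dose, 48 hours. Percent growth reported; active if below 10.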 Values without a mark were called inactive. The source made the active and inactive calls.

For the molecule `CCCCCCCCCCCC[n+]1ccc2ccccc2c1`, the growth is 25% with HCT-15 colon; 0.914% (active) with HT29 colon; -21% (active) in the test with SNB-75 CNS; -19.8% (active) in the test with SNB-19 CNS; -53.5% (active) in the test on U251 CNS; -34.1% (active) with PC-3 prostate. Moreover, the growth in the test with SK-MEL-5 melanoma was -93.7% (active); in the test with UACC-62 melanoma, -62.1% (active); in the test with LOX IMVI melanoma, -75% (active); in the test with SK-MEL-28 melanoma it was -28.6% (active); in the test with SK-MEL-2 melanoma, -24.7% (active); with EKVX NSCLC, -4.82% (active). For the same molecule, the growth in the test on SN12C renal was -18.4% (active); in the test on UO-31 renal it was -23.8% (active); with TK-10 renal, -46.7% (active); in the test with ACHN renal, 13%; in the test on CAKI-1 renal, 40.9%; in the test with A498 renal it was 77.6%. The growth is 3.12% (active) in the test with CCRF-CEM leukemia and -25.9% (active) in the test with MOLT-4 leukemia.
As to `CCOC(=O)/C(=C\c1ccc2ccccc2c1)P(=O)(OCC)OCC`, the growth in the test on HCT-15 colon was 2.93% (active); with HT29 colon it was 3.89% (active); in the test on SNB-75 CNS, 35.2%; with SNB-19 CNS it was 41.8%; in the test on U251 CNS, 38.2%; in the test on PC-3 prostate, 58.5%. Besides, the growth with SK-MEL-5 melanoma was 44.4%; in the test on UACC-62 melanoma, 9.26% (active); with LOX IMVI melanoma, -55.6% (active); with SK-MEL-28 melanoma, 18.7%; with SK-MEL-2 melanoma, 54.7%; in the test on EKVX NSCLC it was 71%. Moreover, the growth in the test on SN12C renal is 17%; in the test on UO-31 renal it was 12.4%; in the test on TK-10 renal, 61.4%; in the test on ACHN renal it was 14%; in the test with CAKI-1 renal, 45.5%; in the test on A498 renal it was 55.3%. For the same molecule, the growth is -36.6% (active) in the test with CCRF-CEM leukemia and -25.1% (active) in the test with MOLT-4 leukemia.
Turning to `O=C1C=CC(O)=CC1=P(c1ccccc1)(c1ccccc1)c1ccccc1`, the growth in the test with HCT-15 colon is 96.2%; with HT29 colon it was 103%; with SNB-75 CNS, 84.2%; in the test with SNB-19 CNS, 94.9%; in the test with U251 CNS, 92.3%; in the test with PC-3 prostate it was 91.6%. The growth in the test with SK-MEL-5 melanoma is 95.7%; in the test on UACC-62 melanoma it was 83.7%; in the test on LOX IMVI melanoma it was 94.7%; in the test with SK-MEL-28 melanoma, 102%; in the test with SK-MEL-2 melanoma, 82.6%; in the test with EKVX NSCLC it was 93.8%. Besides, the growth was 89.4% in the test with SN12C renal; 71.8% with UO-31 renal; 96.3% in the test on TK-10 renal; 99.2% in the test on ACHN renal; 86.2% in the test on CAKI-1 renal; 58.6% in the test on A498 renal. The growth in the test with CCRF-CEM leukemia is 86.9%; in the test with MOLT-4 leukemia, 101%.
For `CC1C(c2ccccc2)OCCN1C(=S)Nc1ccc(S(=O)(=O)N2CCCCC2)cc1` (stereo not given), the growth with HCT-15 colon is 97.2%; in the test on HT29 colon it was 87.5%; in the test with SNB-75 CNS it was 100%; with SNB-19 CNS, 102%; with U251 CNS, 93%; in the test with PC-3 prostate, 97.7%. For the same molecule, the growth with SK-MEL-5 melanoma was 88.7%; in the test with UACC-62 melanoma, 88.9%; in the test with LOX IMVI melanoma, 58.9%; in the test on SK-MEL-28 melanoma it was 108%; in the test with SK-MEL-2 melanoma it was 104%; in the test on EKVX NSCLC, 92.1%. Besides, the growth with SN12C renal was 96.1%; in the test on UO-31 renal, 94.5%; with TK-10 renal it was 116%; in the test on ACHN renal, 96.4%; in the test on CAKI-1 renal it was 36.4%; in the test on A498 renal, 99.3%. For the same molecule, the figures for the growth with CCRF-CEM leukemia and in the test on MOLT-4 leukemia were 81% and 99.5%, respectively.
As to `COC(=O)C(=[N+]=[N-])C(=O)c1ccc([N+](=O)[O-])o1`, the growth was 10.5% in the test with HCT-15 colon; 61.5% in the test with HT29 colon; 103% in the test on SNB-75 CNS; 92.9% with SNB-19 CNS; 88.7% in the test with U251 CNS; 74% in the test on PC-3 prostate. The growth with SK-MEL-5 melanoma is 93.6%; with UACC-62 melanoma, 74%; in the test with LOX IMVI melanoma it was 78.9%; in the test with SK-MEL-28 melanoma, 109%; with SK-MEL-2 melanoma it was 95.5%; with EKVX NSCLC it was 111%. Further, the growth in the test on SN12C renal is 90.9%; in the test with UO-31 renal, 89.7%; in the test on ACHN renal it was 67.1%; in the test with CAKI-1 renal, 104%; in the test with A498 renal, 69.1%; with CCRF-CEM leukemia, 83.9%. Moreover, in the test with MOLT-4 leukemia, the growth is 93.6%.
With `Cc1ccccc1NC(=O)Cc1csc2[n+]1C(=O)/C(=C/c1ccc([N+](=O)[O-])cc1)S2`, the growth was 100% in the test on HCT-15 colon; 113% in the test with HT29 colon; 80.9% in the test on SNB-75 CNS; 102% in the test on SNB-19 CNS; 92.2% with U251 CNS; 85.9% in the test on PC-3 prostate. In addition, the growth in the test on SK-MEL-5 melanoma was 94.3%; with UACC-62 melanoma, 88.2%; in the test on LOX IMVI melanoma, 86.6%; in the test on SK-MEL-28 melanoma it was 95.8%; in the test with SK-MEL-2 melanoma, 108%; with EKVX NSCLC, 92.8%. Moreover, the growth with SN12C renal was 99.6%; in the test with UO-31 renal it was 71.8%; with TK-10 renal, 117%; in the test on ACHN renal it was 90.4%; in the test with CAKI-1 renal it was 93.4%; in the test with A498 renal it was 75%. Further, the growth in the test with CCRF-CEM leukemia is 99.1%; in the test with MOLT-4 leukemia, 88.2%.
On to `CCN(CC)c1ccc(/C=C\C(=O)c2ccc(NC(C)=O)cc2)cc1`, for which the growth with HCT-15 colon is 45.6%; with HT29 colon it was 39.5%; with SNB-75 CNS, -0.746% (active); with SNB-19 CNS, 61.5%; in the test with U251 CNS, 41.9%; in the test with PC-3 prostate it was 71.9%. Further, the growth was 97.4% in the test with SK-MEL-5 melanoma; 78.5% in the test with UACC-62 melanoma; 74.1% with LOX IMVI melanoma; 82% with SK-MEL-28 melanoma; 76.8% in the test on SK-MEL-2 melanoma; 79.1% in the test on EKVX NSCLC. For the same molecule, the growth with SN12C renal was 48.9%; in the test on TK-10 renal, 92.4%; in the test with ACHN renal, 61.4%; in the test with CAKI-1 renal, 54.9%; with A498 renal, 71.6%; in the test with CCRF-CEM leukemia it was 82.9%.
For `CC(CSc1n[nH]c(=S)s1)c1ccccc1` (stereo not given), the growth with HCT-15 colon was 110%; in the test with HT29 colon it was 126%; in the test on SNB-75 CNS, 85.1%; in the test with SNB-19 CNS, 102%; in the test with U251 CNS, 107%; in the test with PC-3 prostate it was 102%. Besides, the growth in the test with SK-MEL-5 melanoma is 103%; in the test on UACC-62 melanoma it was 108%; with LOX IMVI melanoma, 97.6%; in the test on SK-MEL-28 melanoma, 116%; with SK-MEL-2 melanoma it was 130%; in the test with EKVX NSCLC, 107%. Besides, the growth is 101% with SN12C renal; 77.4% in the test with UO-31 renal; 116% in the test with TK-10 renal; 116% with ACHN renal; 98.5% in the test with CAKI-1 renal; 108% in the test on A498 renal. In the test on MOLT-4 leukemia, the growth was 91.2%.
For `O=C(c1ccc(O)c(Br)c1)c1ccc(O)c(Br)c1`, the growth in the test on HCT-15 colon was 104%; in the test with HT29 colon, 114%; in the test with SNB-75 CNS, 94.9%; in the test on SNB-19 CNS it was 94.3%; with U251 CNS, 109%; with PC-3 prostate it was 101%. For the same molecule, the growth in the test on SK-MEL-5 melanoma is 99.4%; with UACC-62 melanoma, 97.1%; in the test with LOX IMVI melanoma, 108%; in the test with SK-MEL-28 melanoma it was 110%; with SK-MEL-2 melanoma it was 105%; in the test with EKVX NSCLC, 112%. The growth in the test on SN12C renal was 94.4%; with UO-31 renal, 98.5%; in the test on TK-10 renal it was 99.4%; with ACHN renal, 102%; with CAKI-1 renal it was 119%; in the test with A498 renal, 93.9%. The growth in the test with CCRF-CEM leukemia is 109%.
